The values that follow come from PubChem BioAssay AID449762 (Southern Research Specialized Biocontainment Screening …, 2010).

Several values for one entry are separate records, joined by “and”; a condition that tells them apart may be missing. Identical values can stand only once. In all, about 330,000 compounds went through this assay and about 1,900 (0.58%) were called active. Not shown: some 4% with an inconclusive outcome. No stated cut-off is given here; in the data, inconclusive means inhibition above about 70% without an active follow-up result; inactive means below that. These entries were drawn from the full list. Results with a measured potency or affinity are listed apart.

Usually inhibition stands for the change of the read-out against control, counted positive when it falls.

The assay in a line: M. tuberculosis growth inhibition, HTS (AID 449762).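 Further: bacterial growth assessed after seven days of incubation.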 The conditions noted are these: M. tuberculosis H37Rv growth inhibition, 7H9 media; at 25 µM; stronger effect = higher value.
With `COc1cc(NC(=O)C2CCN(S(=O)(=O)c3cccc4nonc34)CC2)cc(OC)c1`, the inhibition is 2.95% (inactive).
Take `CCOC(=O)CC(=O)CSc1ncnc2c1nnn2-c1ccc(F)cc1`: the inhibition was -7.23% (inactive).
Turning to `CCOC(=O)C(CC)Sc1ncnc2c1nnn2-c1ccc(F)cc1` (stereo unspecified), the inhibition was -6.34% (inactive).
With `COC(=O)c1cc(NC(=O)C(C)c2ccc(CC(C)C)cc2)ccc1O` (stereo unspecified), the inhibition was 20.8% (inactive).
Regarding `CC1CCCN(C(=O)COC(=O)c2cccc(NS(=O)(=O)c3ccccc3)c2)C1` (stereo unspecified), the inhibition is -11.8% (inactive).
In the case of `O=C(O)c1cccc(-c2nnn(Cc3ccccc3)n2)c1`, the inhibition was -10.4% (inactive).
In the case of `O=C(Cn1nnc(-c2ccccc2)n1)OCc1ccccc1`, the inhibition was -6.9% (inactive).
Consider `CCCCc1nnc(NC(=O)C(=O)OCC)s1`, for which the inhibition is -3.95% (inactive).
Regarding `Cc1ccsc1C(=O)Nc1cccc(-n2cnnn2)c1`, the inhibition was -0.76% (inactive).
To `CCN(CC)S(=O)(=O)c1ccc(/C=C/C(=O)OCC(=O)N(C(C)C)C(C)C)cc1` belongs 3.48% (inactive); to `CCN(CC)S(=O)(=O)c1ccc(/C=C/C(=O)OCC(=O)N(C)C)cc1`, 4.6% (inactive); to `COc1ccc(NC(=S)N(CCCN2CCCC(C)C2)Cc2cccs2)cc1` (stereo unspecified), 6.16% (inactive).
`N#Cc1ccc(Cn2ccnc2C(=O)Nc2ccccc2)cc1`: the inhibition was 0.04% (inactive).
For the compound `CCN(CC)CCN1C(=O)C(=O)/C(=C(/O)c2ccc(S(=O)(=O)N3CCOCC3)cc2)C1c1ccc(C(C)C)cc1` (stereo unspecified), the inhibition is 1.15% (inactive).
Consider `CCNCc1nc2cc(OC)c(OC)cc2c(=O)[nH]1`, for which the inhibition is 2.16% (inactive).
As for `CCOC(=O)c1sc2nc(C)nc(SC(C)C(=O)NC3CC3)c2c1C` (stereo unspecified), the inhibition is 44% (inactive).
`CCOC(=O)c1sc2nc(C)nc(SCC(=O)NC(C)CCc3ccccc3)c2c1C` (stereo unspecified): the inhibition was -5.1% (inactive).
For the compound `O=C(c1ccc(F)cc1)C(CCCCCC(CN1CCOCC1)C(=O)c1ccc(F)cc1)CN1CCOCC1` (stereo unspecified), the inhibition is 2% (inactive).
To `COc1ncnc2c1oc1ccccc12` belongs 6.25% (inactive); to `c1cncc(-c2nc3c(ccc4ccccc43)[nH]2)c1`, -6.09% (inactive).
Turning to `Nc1ccc(-c2nc3c(ccc4ccccc43)[nH]2)cc1`, the inhibition is 6.07% (inactive).
With `O=C(Nc1ccc(S(=O)(=O)Nc2ccnn2-c2ccccc2)cc1)C(F)(F)F`, the inhibition was 56.7% (inactive).
Take `CC(=O)NC(CC(=O)Nc1nc(-c2ccc(N(C)S(C)(=O)=O)cc2)cs1)c1ccccc1` (stereo unspecified): the inhibition was -3.7% (inactive).
For `CCCCCNc1nc(-c2ccccc2)nc(-n2ccnc2)n1`, the inhibition is -1.97% (inactive).
As for `CC(C)Nc1nc(-c2ccccc2)nc(-n2ccnc2)n1`, the inhibition was 12.9% (inactive).
To `CCCOc1ccc(-c2nnn(CC(=O)c3ccc4c(c3)OCCO4)n2)cc1` belongs -6.75% (inactive); to `C=CCN1CC[C@]23c4c5ccc(O)c4O[C@H]2C(=O)CC[C@@]3(O)[C@H]1C5`, 29.2% (inactive) and -16.4% (inactive); to `C=CCN1CC[C@]23c4c5ccc(O)c4OC2C(=O)CC[C@@]3(O)C1C5` (stereo partly specified), -3.13% (inactive).
Regarding `COc1ccc(C(=O)Nc2ccc(OCC(F)(F)C(F)F)c(C(F)(F)F)c2)cc1OC`, the inhibition is -1.87% (inactive).
Consider `O=C(Nc1ccc(OCC(F)(F)C(F)F)c(C(F)(F)F)c1)c1ccccc1`, for which the inhibition was 3.85% (inactive).
To `COc1ccc(S(=O)(=O)N2CCOCC2)cc1NC(=O)CC1CCCC1` belongs -1.2% (inactive); to `O=C(NCc1ccc(F)cc1)Nc1cccc(Cl)c1`, -4.36% (inactive); to `CC(C)C(=O)Nc1ccc2c(c1)C(=O)N(CCC(=O)O)C2=O`, 3.16% (inactive).
To `O=C(NCc1ccc2c(c1)OCO2)C1CCCN1S(=O)(=O)c1ccc(Cl)cc1` (stereo unspecified) belongs -0.02% (inactive); to `CC(=O)Nc1cccc(NC(=S)Nc2cccc(Cl)c2Cl)c1`, 0.32% (inactive); to `COc1cc(/C=C2\SC(c3ccc(C)cc3)=NC2=O)cc(OC)c1OC`, -5.86% (inactive).
Take `COc1cc(/C=C2\N=C(C)OC2=O)cc(OC)c1OC`: the inhibition is 6.29% (inactive).
For `Cc1cccc(/C=N\NC(=O)c2sccc2-n2cccc2)c1`, the inhibition is 0.5% (inactive).
`COC(=O)C1=C(c2cccc(C#N)c2)C[C@@H]2CC[C@H]1N2C(=O)NCCc1ccccc1`: the inhibition is -2.69% (inactive).
To `CNC(=S)NNC(=O)c1sccc1OCc1ccc(Cl)cc1Cl` belongs -1.67% (inactive).
To `NNC(=O)c1sccc1OCc1ccc(Cl)cc1Cl` belongs 39.9% (inactive).
Take `CC(C)CC(CO)N1CCN(C(=O)c2ccc(Cl)c(Cl)c2)CCC1=O` (stereo unspecified): the inhibition is -0.29% (inactive).
In the case of `COc1ccc(NC(=O)c2nnn(CC(=O)Nc3ccccc3OC)c2N)c(OC)c1`, the inhibition was -1.76% (inactive).
Take `O=C(N=Nc1c(O)n(Cc2ccccc2)c2ccccc12)c1ccc(O)cc1`: the inhibition was 8.8% (inactive).
For `Cn1cnnc1SCc1ccc(C(=O)N=Nc2c(O)n(C)c3ccccc23)cc1`, the inhibition was -4.97% (inactive).
On to `CCCCCCC1CCC(C(=O)Nn2c(C)nc3ccccc3c2=O)CC1` (stereo unspecified), for which the inhibition was 12.2% (inactive).
In the case of `Cc1nc2ccccc2c(=O)n1NC(=O)C1CC1`, the inhibition was 4.78% (inactive).
Turning to `COc1ccc(NC(=O)C2CC(c3c(F)cccc3Cl)=NO2)cc1` (stereo unspecified), the inhibition was 0.25% (inactive).
In the case of `COc1ccc(OCCOc2cccc(C=C3C(=O)NC(=O)NC3=O)c2)cc1`, the inhibition is 21.3% (inactive).
In the case of `O=C(COc1ccc(Cl)cc1)NCCNC(=O)c1cnccn1`, the inhibition is 5.05% (inactive).
Regarding `O=C(NCC(c1ccco1)N1CCc2ccccc21)C(=O)Nc1ccccc1F` (stereo unspecified), the inhibition was 8.05% (inactive).
`CCCCOc1ccc(-c2nnn(CC(=O)Nc3ncc(CC(=O)OCC)s3)n2)cc1`: the inhibition was 4.47% (inactive).
Turning to `CCC(C(=O)O)n1nnc(-c2ccc(-c3ccc(OC)cc3)cc2)n1` (stereo unspecified), the inhibition is 4.02% (inactive).
Regarding `CC1Cc2ccccc2N1C(=O)CN1CCC(C(N)=O)CC1` (stereo unspecified), the inhibition is 0.29% (inactive).
`Cc1ccc(CNC(=O)c2ccc3c(=O)[nH]c4c(C(=O)NCC5CCCO5)sc(=S)n4c3c2)cc1` (stereo unspecified): the inhibition was 6.08% (inactive).
`O=C(NCc1ccccc1)c1ccc2c(=O)[nH]c3c(C(=O)NCC4CCCO4)sc(=S)n3c2c1` (stereo unspecified): the inhibition was 9.46% (inactive).
For the compound `COC(=O)c1ccc(NC(=S)N2CCN(Cc3ccccc3Cl)CC2)cc1`, the inhibition is 3.97% (inactive).
As to `COc1ccc(OC)c(NC(=O)CSc2nc(N3CCOCC3)nc(N3CCOCC3)n2)c1`, the inhibition was -13% (inactive).
Take `COc1ccc(Nc2ncc3c(n2)CC(c2ccc(C)cc2)CC3=O)cc1` (stereo unspecified): the inhibition was 11% (inactive).
To `COc1ccc(Nc2ncc3c(n2)CC(c2ccc(OC)cc2)CC3=O)cc1` (stereo unspecified) belongs 5.93% (inactive); to `CC(=O)c1c(COC(=O)c2cccc(C)c2)nc2ccccc2[n+]1[O-]`, -1.11% (inactive).
Take `CC(=O)c1c(N2CCCCC2)nc(=S)n(-c2ccccc2)c1C`: the inhibition was -9.27% (inactive).
In the case of `CN1CCC(N(C)C(=O)c2ccc(Cl)c(S(=O)(=O)Nc3cc(Cl)ccc3Cl)c2)CC1`, the inhibition is -3.22% (inactive).
On to `O=C(CCCN1C(=O)c2cccnc2C1=O)N1CC(=O)N(CCc2ccccc2)C(=O)C1`, for which the inhibition was 2.7% (inactive).
To `CC1CCN(CCNC(=O)C2CCN(S(=O)(=O)c3cccc4nsnc34)CC2)CC1` belongs -5.73% (inactive); to `CO/N=C(\Cn1ncc(N2CCOCC2)c(Br)c1=O)c1ccc(Cl)cc1`, -12.1% (inactive); to `O=C(Cn1ncc(N2CCCC2)c(Cl)c1=O)c1ccc(Cl)cc1`, -5.18% (inactive).
Consider `O=C(NCCC(=O)N1CCC2(CC1)NCCc1[nH]cnc12)c1cccc(C(F)(F)F)c1`, for which the inhibition is -1.8% (inactive).
Turning to `CS(=O)(=O)Nc1ccc(C2=NN(C(=O)c3ccco3)C(c3ccccc3)C2)cc1` (stereo unspecified), the inhibition was 2.8% (inactive).
`C=CCSC1=N/C(=C/c2ccsc2)C(=O)N1c1ccccc1`: the inhibition is -5.05% (inactive).
For `Cc1cc(C)n(-c2ccc(C(=O)Nc3ccc4c(c3)OCO4)cc2)n1`, the inhibition is 12.7% (inactive).
Regarding `Cc1cc(C)n(-c2ccc(C(=O)NCc3ccc4c(c3)OCO4)cc2)n1`, the inhibition is 8.5% (inactive).
To `COc1ccc(CCNC(=O)CCc2nc3sc4c(c3c(=O)[nH]2)CCCC4)cc1` belongs -1.73% (inactive).
In the case of `CCCCC(CC)CO` (stereo unspecified), the inhibition is -4.02% (inactive).
Consider `CCCCC(CC)COC(=O)CCCCC(=O)OCC(CC)CCCC` (stereo unspecified), for which the inhibition was 12.3% (inactive).
`Cc1csc(NC(=O)c2cccs2)n1`: the inhibition is -0.19% (inactive).
As for `Nc1ccc2nonc2c1[N+](=O)[O-]`, the inhibition was -0.05% (inactive).
To `Nc1cc(N2CCCCCC2)c2nonc2c1[N+](=O)[O-]` belongs -8.43% (inactive).
In the case of `COc1cccc2sc(N(CCN(C)C)C(=O)/C=C/c3cccs3)nc12`, the inhibition is 8.94% (inactive).
For `Cc1cccc2sc(N(CCN(C)C)C(=O)/C=C/c3cccs3)nc12`, the inhibition was 51.5% (inactive).
`CN(CC(=O)Nc1ccc(S(=O)(=O)N2CCCC2)cc1)Cc1ccc(Cl)cc1Cl`: the inhibition was -3.94% (inactive).
Consider `O=C(CCC(=O)N(CC(=O)NC1CCCC1)Cc1ccc(F)cc1)Nc1nccs1`, for which the inhibition was 7.88% (inactive).
To `O=C(NC1CC1)c1cccc(S(=O)(=O)Nc2ccccc2F)c1` belongs -4.2% (inactive); to `CCN(CC)c1ccc2cc(-c3nc4ccccc4[nH]3)c(=O)oc2c1`, 4.76% (inactive); to `CCN(CC)c1ccc(/C=N/Nc2nc3ccccc3[nH]2)c(O)c1`, 19.6% (inactive).
`O=c1c2oc3ccccc3c2[nH]c(=S)n1-c1ccc(F)cc1`: the inhibition was 0.38% (inactive).
Turning to `Fc1ccc(C2C3=C(Nc4ncnn42)c2ccccc2OC3c2ccncc2)cc1` (stereo unspecified), the inhibition was -5.07% (inactive).
Consider `Cc1ccc(C2Oc3ccccc3C3=C2C(c2cccs2)n2ncnc2N3)cc1` (stereo unspecified), for which the inhibition is 55.2% (inactive).
Consider `C/C=C\C=C\C(=O)N1CC2(CC(c3cccc(NC(=O)COc4ccc(Cl)cc4)c3)=NO2)C[C@H]1C(N)=O` (stereo partly specified), for which the inhibition was 23.8% (inactive).
As to `COc1c(C)cc(C(=O)C2CCCN(Cc3ccc(Oc4ncccn4)cc3)C2)cc1C` (stereo unspecified), the inhibition was 7.33% (inactive).
For the compound `COc1cccc(C(=O)C2CCCN(Cc3ccccn3)C2)c1` (stereo unspecified), the inhibition was 33.9% (inactive).
